Experimental data: PubChem BioAssay (EPA / NIEHS)
Records with an inconclusive call do not appear. Activity calls are given as the source filed them. Rule for the calls, unless noted: active = hit-call score of the fitted dose curve at least 0.9, where 1 is the maximum; inconclusive = response in the unintended direction; inactive = score below 0.9.

Assays:
[1] = molecular target: Androgen receptor (Homo sapiens) (UniProt P10275); assay: ATG_AR_TRANS: Attagene TRANS-FACTORIAL HepG2 Assay for human Androgen Receptor (AR) (AID 2282973); settings: HepG2 Attagene TRANS-FACTORIAL AR reporter transcription
Sequence of Androgen receptor (Homo sapiens) (P10275 whole entry, looked up, the tested form may be a part): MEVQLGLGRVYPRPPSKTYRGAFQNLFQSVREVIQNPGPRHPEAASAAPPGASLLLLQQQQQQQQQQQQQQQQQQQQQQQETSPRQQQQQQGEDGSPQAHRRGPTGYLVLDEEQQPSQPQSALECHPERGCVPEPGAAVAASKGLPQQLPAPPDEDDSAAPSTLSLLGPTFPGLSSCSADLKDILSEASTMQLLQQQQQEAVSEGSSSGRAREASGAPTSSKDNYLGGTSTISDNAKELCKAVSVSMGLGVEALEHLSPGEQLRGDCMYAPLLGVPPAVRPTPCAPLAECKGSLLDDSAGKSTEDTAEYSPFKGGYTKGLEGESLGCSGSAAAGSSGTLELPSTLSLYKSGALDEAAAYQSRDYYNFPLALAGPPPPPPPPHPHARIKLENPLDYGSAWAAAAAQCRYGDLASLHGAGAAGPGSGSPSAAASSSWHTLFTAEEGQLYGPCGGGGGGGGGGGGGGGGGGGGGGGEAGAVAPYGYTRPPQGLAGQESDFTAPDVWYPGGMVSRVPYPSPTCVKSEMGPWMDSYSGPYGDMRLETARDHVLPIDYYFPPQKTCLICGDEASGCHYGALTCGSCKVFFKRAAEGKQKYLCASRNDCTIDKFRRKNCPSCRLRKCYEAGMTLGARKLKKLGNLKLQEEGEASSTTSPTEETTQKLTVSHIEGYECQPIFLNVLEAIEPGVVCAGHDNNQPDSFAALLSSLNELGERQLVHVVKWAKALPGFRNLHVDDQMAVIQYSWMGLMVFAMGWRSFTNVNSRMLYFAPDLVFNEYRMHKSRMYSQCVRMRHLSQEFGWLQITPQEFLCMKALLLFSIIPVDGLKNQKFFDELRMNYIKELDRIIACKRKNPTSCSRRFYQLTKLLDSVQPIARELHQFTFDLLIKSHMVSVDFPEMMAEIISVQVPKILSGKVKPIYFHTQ
Outline: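 Transfected HepG2, 24 h treatment, chimeric NR-Gal4 driving GAL4-UAS reporters. mRNA induction by RT-PCR/capillary electrophoresis fluorescence; DMSO as negative control and baseline.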

[2] = Tanguay_ZF_120hpf_MUSC: Oregon State University Tanguay Lab 120 Hour Post-fertilization zebrafish Assay for Muscle Malformation (AID 2284401; active = hit-call score of the fitted dose curve at least 0.9, where 1 is the maximum; inactive = score below 0.9)
Outline: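 Scored as a binary brightfield endpoint at 120 hpf, fitted versus DMSO. Single dechorionated wild-type (Tropical 5D) zebrafish embryos per well, statically exposed at 28C from 6 hpf onward with final DMSO 0.64%.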

[3] = molecular target: human Acetylcholinesterase (AChE), ACHE (gene 43) (UniProt P22303); assay: NVS_ENZ_hAChE: NovaScreen (NVS) Enzymatic Assay for human Acetylcholinesterase (AChE) (AID 2283129)
Sequence of human Acetylcholinesterase (AChE), ACHE (gene 43) (P22303 whole entry, looked up): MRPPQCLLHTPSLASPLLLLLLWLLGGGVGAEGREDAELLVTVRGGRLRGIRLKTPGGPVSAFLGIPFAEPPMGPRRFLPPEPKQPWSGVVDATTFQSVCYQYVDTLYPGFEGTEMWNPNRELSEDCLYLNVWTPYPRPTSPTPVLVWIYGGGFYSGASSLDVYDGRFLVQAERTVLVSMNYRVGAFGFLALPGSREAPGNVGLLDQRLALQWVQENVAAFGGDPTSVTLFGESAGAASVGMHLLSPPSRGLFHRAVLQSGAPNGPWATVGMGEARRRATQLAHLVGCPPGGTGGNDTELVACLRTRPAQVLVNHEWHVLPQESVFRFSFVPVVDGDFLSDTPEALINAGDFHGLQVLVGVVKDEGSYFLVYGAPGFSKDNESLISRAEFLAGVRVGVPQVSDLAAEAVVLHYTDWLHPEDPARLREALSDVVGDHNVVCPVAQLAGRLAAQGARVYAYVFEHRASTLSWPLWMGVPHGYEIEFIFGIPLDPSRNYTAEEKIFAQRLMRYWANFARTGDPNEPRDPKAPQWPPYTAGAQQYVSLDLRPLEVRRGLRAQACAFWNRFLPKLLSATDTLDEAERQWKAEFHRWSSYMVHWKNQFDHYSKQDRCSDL
Outline: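 Actives from a duplicate single-point screen (25 uM) were followed up in concentration series. Enzyme activity read by absorbance (colorimetric) 0.33 hour after dosing, cell-free, normalized to DMSO, with loss of signal scored.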

Caspase-1 (Homo sapiens) = Caspase-1 (Homo sapiens) (UniProt P29466); assay: NVS_ENZ_hCASP1: NovaScreen (NVS) Enzymatic Assay for human Caspase 1 (CASP1) (AID 2283132)
Sequence of Caspase-1 (Homo sapiens) (P29466 whole entry, looked up): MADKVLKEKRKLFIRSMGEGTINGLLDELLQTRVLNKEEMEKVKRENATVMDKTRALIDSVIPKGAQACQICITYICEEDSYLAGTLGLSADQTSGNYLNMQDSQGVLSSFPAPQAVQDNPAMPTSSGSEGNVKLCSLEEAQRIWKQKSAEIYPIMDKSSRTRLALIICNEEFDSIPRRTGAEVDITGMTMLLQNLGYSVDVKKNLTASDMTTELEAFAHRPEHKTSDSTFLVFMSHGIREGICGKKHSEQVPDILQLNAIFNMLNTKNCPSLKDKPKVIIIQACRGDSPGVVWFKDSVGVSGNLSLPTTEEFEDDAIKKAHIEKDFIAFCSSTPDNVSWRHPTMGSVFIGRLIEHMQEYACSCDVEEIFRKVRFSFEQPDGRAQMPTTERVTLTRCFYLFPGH
Outline: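 Compounds were first tested in duplicate at 25 uM, with follow-up concentration series up to 50 uM. The bacterially expressed enzyme was read by fluorescence at 1 h post-dosing. Signal loss versus DMSO baseline indicates reduced enzyme activity.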

[4] = molecular target: human Caspase 2 (CASP2), CASP2 (gene 835) (UniProt P42575); assay: NVS_ENZ_hCASP2: NovaScreen (NVS) Enzymatic Assay for human Caspase 2 (CASP2) (AID 2283135)
Sequence of human Caspase 2 (CASP2), CASP2 (gene 835) (P42575 whole entry, looked up): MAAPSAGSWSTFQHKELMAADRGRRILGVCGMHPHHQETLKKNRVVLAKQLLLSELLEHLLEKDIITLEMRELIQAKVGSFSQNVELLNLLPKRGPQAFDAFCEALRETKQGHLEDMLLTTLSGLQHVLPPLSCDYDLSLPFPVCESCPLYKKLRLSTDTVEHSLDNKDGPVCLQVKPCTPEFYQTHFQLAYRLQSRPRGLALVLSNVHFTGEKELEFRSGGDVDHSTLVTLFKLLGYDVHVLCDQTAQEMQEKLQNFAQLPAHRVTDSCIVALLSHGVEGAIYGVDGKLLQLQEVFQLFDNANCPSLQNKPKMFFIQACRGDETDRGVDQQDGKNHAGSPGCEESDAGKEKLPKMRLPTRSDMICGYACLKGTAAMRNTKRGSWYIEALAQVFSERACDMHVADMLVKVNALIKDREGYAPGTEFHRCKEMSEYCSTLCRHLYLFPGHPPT
Outline: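 Single-point duplicate testing at 25 uM preceded concentration series topping at 50 uM. Activity of the recombinant E. coli-derived protease was followed by fluorescent substrate cleavage 1 h post-dosing, relative to DMSO.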

[5] = molecular target: human Caspase 10 (CASP10), CASP10 (gene 843) (UniProt Q92851); assay: NVS_ENZ_hCASP10: NovaScreen (NVS) Enzymatic Assay for human Caspase 10 (CASP10) (AID 2283133)
Outline: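 Fluorescence-intensity enzyme read-out of E. coli-expressed CASP10 activity, 1 h after compound. Single-point duplicates at 25 uM preceded concentration-response testing (top 50 uM) of hits; inhibition expressed as signal loss versus DMSO.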

[6] = molecular target: rat CYP2D1, Cyp2d1 (gene 266684) (UniProt P10633); assay: NVS_ADME_rCYP2D1: NovaScreen (NVS) CYP450-related Enzyme Activity (ADME) Assay for rat CYP2D1 (AID 2283122)
Outline: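 Rat CYP2D1 enzyme activity measured by fluorescence intensity in a cell-free format, 0.75 h post-dosing, acetonitrile as negative control. Screening at 10 uM in duplicate, with actives followed in concentration series up to 20 uM.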

[7] = CCTE_Harrill_HTTr_Apoptosis_PRF_DMEM_12hr: (Pilot) CCTE's 12-hour Apoptosis Assessment for the High-Throughput Transcriptomics (HTTr) Platform, in MCF-7 cells cultured in phenol red-free DMEM + 10% charcoal-stripped fetal bovine serum, Harrill Lab (AID 2283985; active = hit-call score of the fitted dose curve at least 0.9, where 1 is the maximum; inactive = score below 0.9)
Outline: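 Caspase-3/7 activity by CellEvent Green high content imaging after 12 h compound exposure (eight concentrations) in MCF-7 grown in phenol red-free DMEM plus 10% charcoal-stripped serum; DMSO as baseline.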

[8] = molecular target: human AMP-activated Protein Kinase, alpha 1 (AMPKa1), PRKAA1 (gene 5562) (UniProt Q13131); assay: NVS_ENZ_hAMPKa1: NovaScreen (NVS) Enzymatic Assay for human AMP-activated Protein Kinase, alpha 1 (AMPKa1) (AID 2283130)
Sequence of human AMP-activated Protein Kinase, alpha 1 (AMPKa1), PRKAA1 (gene 5562) (Q13131 whole entry, looked up): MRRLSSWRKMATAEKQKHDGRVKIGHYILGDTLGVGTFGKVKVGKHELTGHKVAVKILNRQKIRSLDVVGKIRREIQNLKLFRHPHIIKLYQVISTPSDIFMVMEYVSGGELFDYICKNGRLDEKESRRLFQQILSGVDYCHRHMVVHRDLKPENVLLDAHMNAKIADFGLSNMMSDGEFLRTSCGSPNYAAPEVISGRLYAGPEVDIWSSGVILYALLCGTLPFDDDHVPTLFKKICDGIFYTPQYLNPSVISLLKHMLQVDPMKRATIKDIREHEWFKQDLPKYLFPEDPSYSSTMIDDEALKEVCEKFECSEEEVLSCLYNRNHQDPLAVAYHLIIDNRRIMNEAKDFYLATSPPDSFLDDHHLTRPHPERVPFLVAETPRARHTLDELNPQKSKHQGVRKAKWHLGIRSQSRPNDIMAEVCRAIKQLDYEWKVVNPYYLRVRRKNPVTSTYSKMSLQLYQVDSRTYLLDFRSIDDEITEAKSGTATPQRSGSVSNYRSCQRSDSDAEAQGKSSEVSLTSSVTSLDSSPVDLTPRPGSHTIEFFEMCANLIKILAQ
Outline: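 Compounds were screened in duplicate at 25 uM, and those reaching ~30% inhibition were titrated up to 50 uM. The enzyme was recombinant human AMPKα1, and kinase turnover was read by fluorescence/mobility shift 1 h post-dosing as loss of signal versus DMSO.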

[9] = molecular target: human Fibroblast Growth Factor Receptor 1 (FGFR1), FGFR1 (gene 2260) (UniProt P11362); assay: NVS_ENZ_hFGFR1: NovaScreen (NVS) Enzymatic Assay for human Fibroblast Growth Factor Receptor 1 (FGFR1) (AID 2283159)
Outline: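 Cell-free recombinant kinase with fluorescent substrate, product separated by electrophoretic mobility shift; read 1 hour after dosing, loss of signal relative to DMSO. Initial screen in duplicate at 25 uM, actives followed in concentration series.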

[10] = molecular target: human MET Proto-Oncogene, Receptor Tyrosine Kinase (MET), MET (gene 4233) (UniProt P08581); assay: NVS_ENZ_hMet: NovaScreen (NVS) Enzymatic Assay for human MET Proto-Oncogene, Receptor Tyrosine Kinase (MET) (AID 2283180)
Outline: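 Hits from a 25 uM duplicate screen were retested in concentration series up to 50 uM. Enzyme activity was measured by fluorescence after electrophoretic separation of product from substrate, 1 h after compound addition, relative to DMSO.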

PPP2CA (gene 5515) = PPP2CA (gene 5515) (UniProt P67775); assay: NVS_ENZ_hPPP2CA: NovaScreen (NVS) Enzymatic Assay for human Protein Phosphatase 2 Aatalytic subunit Alpha (PPP2CA) (AID 2283199)
Sequence of PPP2CA (gene 5515) (P67775 whole entry, looked up): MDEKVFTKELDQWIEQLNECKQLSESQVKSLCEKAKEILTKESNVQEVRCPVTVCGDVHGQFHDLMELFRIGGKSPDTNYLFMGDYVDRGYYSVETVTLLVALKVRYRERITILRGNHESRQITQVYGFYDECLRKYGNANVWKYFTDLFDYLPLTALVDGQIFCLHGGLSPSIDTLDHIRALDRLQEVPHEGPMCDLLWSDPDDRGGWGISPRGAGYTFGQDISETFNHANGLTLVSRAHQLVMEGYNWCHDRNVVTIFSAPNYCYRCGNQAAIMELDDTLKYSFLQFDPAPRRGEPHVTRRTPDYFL
Outline: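 Cell-free phosphatase activity: fluorescent substrate turnover by recombinant human enzyme, resolved by mobility shift at 1.33 h. Compounds passing the 25 uM duplicate primary screen were rerun in singleton series with a 50 uM top concentration.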

[11] = molecular target: human Tyrosine Protein Kinase Receptor Tie-2 (Tie2), TEK (gene 7010) (UniProt Q02763); assay: NVS_ENZ_hTie2: NovaScreen (NVS) Enzymatic Assay for human Tyrosine Protein Kinase Receptor Tie-2 (Tie2) (AID 2283225)
Sequence of human Tyrosine Protein Kinase Receptor Tie-2 (Tie2), TEK (gene 7010) (Q02763 whole entry, looked up): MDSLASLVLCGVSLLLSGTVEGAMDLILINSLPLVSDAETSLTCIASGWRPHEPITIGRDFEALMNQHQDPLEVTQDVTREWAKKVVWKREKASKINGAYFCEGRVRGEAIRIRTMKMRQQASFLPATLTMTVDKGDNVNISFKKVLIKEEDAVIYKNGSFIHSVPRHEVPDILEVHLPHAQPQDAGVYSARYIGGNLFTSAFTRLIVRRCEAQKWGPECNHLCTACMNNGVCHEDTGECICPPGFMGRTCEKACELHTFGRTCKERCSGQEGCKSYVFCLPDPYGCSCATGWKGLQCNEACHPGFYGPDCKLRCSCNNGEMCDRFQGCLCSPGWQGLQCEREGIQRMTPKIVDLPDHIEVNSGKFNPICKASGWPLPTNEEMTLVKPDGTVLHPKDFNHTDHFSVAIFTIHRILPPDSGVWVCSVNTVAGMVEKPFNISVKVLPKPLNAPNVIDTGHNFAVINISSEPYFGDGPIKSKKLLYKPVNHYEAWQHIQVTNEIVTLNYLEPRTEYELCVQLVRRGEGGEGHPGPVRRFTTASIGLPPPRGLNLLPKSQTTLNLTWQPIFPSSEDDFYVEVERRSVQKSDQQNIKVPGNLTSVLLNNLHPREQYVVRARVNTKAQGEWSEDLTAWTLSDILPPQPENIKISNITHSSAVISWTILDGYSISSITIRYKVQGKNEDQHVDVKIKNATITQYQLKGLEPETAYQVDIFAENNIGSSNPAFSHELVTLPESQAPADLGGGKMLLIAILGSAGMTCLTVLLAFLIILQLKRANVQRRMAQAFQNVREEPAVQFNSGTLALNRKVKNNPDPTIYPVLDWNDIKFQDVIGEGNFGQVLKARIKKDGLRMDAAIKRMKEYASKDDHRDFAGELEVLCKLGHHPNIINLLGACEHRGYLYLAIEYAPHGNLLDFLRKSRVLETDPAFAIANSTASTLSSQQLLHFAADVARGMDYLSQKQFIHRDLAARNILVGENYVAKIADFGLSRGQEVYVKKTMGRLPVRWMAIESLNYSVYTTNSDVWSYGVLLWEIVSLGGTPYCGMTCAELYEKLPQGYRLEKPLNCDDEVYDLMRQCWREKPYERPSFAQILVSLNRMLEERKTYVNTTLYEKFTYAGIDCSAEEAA
Outline: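 Substrate and product were separated by mobility shift and detected by fluorescence after a 1-hour reaction with recombinant Tie2. Chemicals passing a 25 uM single-point screen were titrated to a maximum of 50 uM. Results were normalized to DMSO baseline.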

[12] = molecular target: rat Acetylcholinesterase (AChE), Ache (gene 83817) (UniProt P37136); assay: NVS_ENZ_rAChE: NovaScreen (NVS) Enzymatic Assay for rat Acetylcholinesterase (AChE) (AID 2283233)
Sequence of rat Acetylcholinesterase (AChE), Ache (gene 83817) (P37136 whole entry, looked up): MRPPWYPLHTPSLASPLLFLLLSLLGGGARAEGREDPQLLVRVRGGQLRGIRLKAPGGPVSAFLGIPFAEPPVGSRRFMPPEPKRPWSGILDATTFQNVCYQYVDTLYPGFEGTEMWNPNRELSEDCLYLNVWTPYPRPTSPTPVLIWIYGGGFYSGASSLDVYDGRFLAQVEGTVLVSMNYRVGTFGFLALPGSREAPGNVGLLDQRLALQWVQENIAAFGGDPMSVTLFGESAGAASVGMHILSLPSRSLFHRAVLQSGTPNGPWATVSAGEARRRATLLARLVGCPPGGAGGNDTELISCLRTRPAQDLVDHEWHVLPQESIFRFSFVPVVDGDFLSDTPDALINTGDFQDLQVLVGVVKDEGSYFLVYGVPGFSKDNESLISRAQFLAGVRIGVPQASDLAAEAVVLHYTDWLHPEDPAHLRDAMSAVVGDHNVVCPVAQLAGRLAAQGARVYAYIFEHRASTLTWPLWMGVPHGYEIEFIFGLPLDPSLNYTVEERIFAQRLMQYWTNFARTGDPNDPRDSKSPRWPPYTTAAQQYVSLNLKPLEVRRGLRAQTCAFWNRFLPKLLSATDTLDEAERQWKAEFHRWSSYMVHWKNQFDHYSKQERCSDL
Outline: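 Compounds first screened at 25 uM in duplicate, then those passing threshold tested in concentration series up to 50 uM, against AChE from rat brain membranes. Enzyme activity read by absorbance at 0.33 h; inhibition scored versus DMSO.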

[13] = test system: rat Monoamine Oxidase, MAO-A, Peripheral (MAOAP), gene 29253; assay: NVS_ENZ_rMAOAP: NovaScreen (NVS) Enzymatic Assay for rat Monoamine Oxidase, MAO-A, Peripheral (MAOAP) (AID 2283237)
Outline: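 Scintillation counting tracked MAO-A activity in a cell-free rat liver mitochondrial membrane prep, read 1.17 hours after compound addition. Single-point duplicate testing at 25 uM preceded concentration-response follow-up; activity was fitted relative to DMSO.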

[14] = test system: rat Monoamine Oxidase, MAO-A, Central (MAOAC), gene 29253; assay: NVS_ENZ_rMAOAC: NovaScreen (NVS) Enzymatic Assay for rat Monoamine Oxidase, MAO-A, Central (MAOAC) (AID 2283243);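 note: potency refers to inhibition seen as signal drop below DMSO baseline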
Outline: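 Single-concentration duplicate testing at 25 uM, then concentration-response for actives, in a lysate-based radiodetection MAO-A activity assay from rat brain. Enzyme activity measured 1.5 hours post-dosing; DMSO served as negative control and baseline.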

[15] = molecular target: human Neonicotinoid receptor (NNR), CHRNA2 (gene 1135) (UniProt Q15822); assay: NVS_LGIC_hNNR_NBungSens: NovaScreen (NVS) Ligand-Gated Ion Channel Assay for human Neonicotinoid receptor (NNR) (AID 2283313)
Outline: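 Compounds first screened in duplicate at 25 uM, then actives re-tested in single-replicate dose series up to 50 uM. Binding measured as displacement of specific radioligand from neuroblastoma membrane receptors after 2 h, scintillation read on filters.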

[16] = molecular target: rat Monoamine Oxidase, MAO-B, Central (MAOBC), Maob (gene 25750) (UniProt P19643); assay: NVS_ENZ_rMAOBC: NovaScreen (NVS) Enzymatic Assay for rat Monoamine Oxidase, MAO-B, Central (MAOBC) (AID 2283238)
Outline: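 Here MAO-B activity in rat brain preparations is quantified radiometrically, counts taken at 1.17 hours. Concentration-response runs reach 50 uM, with plate controls, and values are fitted as loss of signal from the DMSO baseline.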

[17] = molecular target: rat Monoamine Oxidase, MAO-B, Peripheral (MAOBP), Maob (gene 25750) (UniProt P19643); assay: NVS_ENZ_rMAOBP: NovaScreen (NVS) Enzymatic Assay for rat Monoamine Oxidase, MAO-B, Peripheral (MAOBP) (AID 2283242)

OCCCC(F)(F)C(F)(F)C(F)(F)C(F)(F)C(F)(F)C(F)(F)C(F)(F)C(F)(F)F
outcome [1]: inactive
outcome [2]: inactive

O=P(O)(O)OCCC(F)(F)C(F)(F)C(F)(F)C(F)(F)C(F)(F)C(F)(F)F
outcome [1]: inactive
outcome [2]: inactive

NC(=O)C(F)(F)C(F)(F)C(F)(F)C(F)(F)F
outcome [1]: inactive
outcome [2]: inactive

FC(F)(F)C(F)(F)C(F)(F)C(F)(F)C(F)(F)C(F)(F)C(F)(F)C(F)(F)CCS
outcome [1]: inactive
outcome [2]: inactive

O=S(=O)(O)CCC(F)(F)C(F)(F)C(F)(F)C(F)(F)C(F)(F)C(F)(F)C(F)(F)C(F)(F)F
outcome [1]: inactive
outcome [2]: inactive

C[Si](Cl)(Cl)CCC(F)(F)C(F)(F)C(F)(F)C(F)(F)C(F)(F)C(F)(F)F
outcome [1]: inactive
outcome [2]: inactive

O=C1OC(c2ccc(O)cc2)(c2ccc(O)cc2)c2ccccc21
outcome [3]: inactive

CCC(O)=C1C(=O)CC(C(=O)O)CC1=O (centres undefined)
outcome (Caspase-1 (Homo sapiens)): inactive
outcome [4]: inactive

CCCCCCOC(=O)CC(CC(=O)OCCCCCC)(OC(=O)CCC)C(=O)OCCCCCC
outcome [3]: inactive
outcome [4]: inactive

OC[C@H]1O[C@@](CO)(O[C@H]2O[C@H](CO)[C@@H](O)[C@H](O)[C@H]2O)[C@@H](O)[C@@H]1O
outcome (Caspase-1 (Homo sapiens)): inactive

CN1C(=O)CC[C@H]1c1cccnc1
outcome [5]: inactive

Cc1nn(C)c(Oc2ccccc2)c1C=NOCc1ccc(C(=O)OC(C)(C)C)cc1
outcome [6]: inactive
outcome [7]: inactive

CCN(CC)CCNc1ccc(CNC=O)c2sc3ccc(OC)cc3c(=O)c12
outcome [8]: inactive
outcome [9]: inactive
outcome [10]: inactive
outcome (PPP2CA (gene 5515)): inactive
outcome [11]: inactive
AC50 [12]: 15.7 µM (active)
AC50 [13]: 9.35 µM (active)
AC50 [14]: 25 µM (active)
outcome [15]: inactive

CCCCCCCCCCCCc1ccccc1
outcome [8]: inactive

C/C=C/C=C/C(=O)O
outcome [8]: inactive

CSC(=O)c1cccc2nnsc12
outcome [3]: inactive
AC50 [12]: 1.32 µM (active)
outcome [13]: inactive
AC50 [16]: 25 µM (active)
AC50 [14]: 28.2 µM (active)

CCOC(=O)CCC(=O)OCC
outcome [3]: inactive
AC50 [17]: 34.7 µM (active)
